According to the supplement of paper PMC11219838:
A number with no mark means an inactive call.

Experiments:
Conditions in all cases: 60 µM; 5 days; temperature: 20 °C
Meloidogyne hapla J2 = assay: proportion of mobile M. hapla J2 relative to DMSO control (fraction of DMSO control); higher = more viable, less nematicidal, active = 0.7 or less
Method in brief: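 Sealed 96-well plates, each well holding around 25 M. hapla J2 in distilled water with compound pinned to 60 µM final (0.6% v/v DMSO), were shaken at 200 rpm for 5 days at 20 °C. Then 2 µL of 1 M NaOH was added to each well. Microscope-scored mobility was normalised to the mean of DMSO-only wells from the same plate. Eight such wells were on each plate, and the two biological replicates were averaged.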

[1] = tested on: Caenorhabditis elegans dauer (daf-2(e1370)); assay: proportion of mobile C. elegans dauer larvae relative to DMSO control (fraction of DMSO control); higher = more viable, less nematicidal, active = 0.63 or less; extreme values may be limits of the assay
Method in brief: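 Synchronized C. elegans daf-2(e1370) larvae were held at 25 °C for 48 h on MYOB plates with E. coli OP50 to form dauers, and about 20 dauers were added per 96-well well in liquid NGM. Compound was pinned to 60 µM final (0.6% v/v DMSO), and sealed plates were shaken at 200 rpm for 5 days at 20 °C. The proportion of mobile worms was scored under a dissection microscope relative to DMSO controls and averaged over two biological replicates.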

Ditylenchus dipsaci = assay: proportion of mobile D. dipsaci (mixed stage) relative to DMSO control (fraction of DMSO control); higher = more viable, less nematicidal, active = 0.86 or less; extreme values may be limits of the assay
Method in brief: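 Mobility, expressed relative to DMSO controls, is the mean of two biological replicates. The test organisms were D. dipsaci grown on pea plants in Gamborg B-5 agar and extracted into water by filter funnel, with about 20 added per well of a 96-well plate in distilled water. Compound was pinned to 60 µM final (0.6% v/v DMSO), plates were sealed and shaken at 200 rpm for 5 days at 20 °C, and mobile worms were scored under a microscope once 2 µL 1 M NaOH had been added.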

| Structure (SMILES) | proportion of mobile M. hapla J2 (Meloidogyne hapla J2) | proportion of mobile C. elegans dauer larvae [1] | proportion of mobile D. dipsaci (Ditylenchus dipsaci) |
| --- | --- | --- | --- |
| CCOc1ccc(-c2nc(-c3ccc(C)cc3)no2)cc1 | 0.966 | 0.5 (active) | 1 |
| Clc1ccc(OCc2nc(-c3ccc4c(c3)OCO4)no2)cc1 | 0.932 | 1 | 1 |
| CCOc1cc(-c2nc(-c3ccccc3C)no2)cc(OCC)c1OCC | 0.821 | 1 | 1 |
| c1ccc(COc2cccc(-c3nc(-c4cccnc4)no3)c2)cc1 | 0.854 | 1 | 1 |
| COc1ccccc1NC(=O)c1ccccc1-c1nc(-c2ccccc2F)no1 | 1.02 | 1 | 1 |
| Clc1cccc(-c2nc(-c3ccc4c(c3)OCO4)no2)c1 | 0.943 | 1 | 1 |
| Cc1cccc(-c2noc(-c3ccc(Br)cc3)n2)c1 | 1.04 | 1 | 1 |
| Cc1ccc(Cl)cc1NC(=O)CSc1nnc(-c2ccncc2)o1 | 0.913 | 1 | 1 |
| CC(=O)Nc1c(C)ccc(CNC(=O)CSc2nnc(-c3ccc(C(C)(C)C)cc3)o2)c1C | 0.88 | 1 | 1 |
| Cc1ccc(SC(C)c2nc(-c3cccnc3)no2)cc1 (stereo not drawn) | 0.874 | 1 | 1 |
| Clc1ccccc1-c1noc(-c2ccccc2Cl)n1 | 1.02 | 1 | 1 |
| COc1ccc(Cl)cc1-c1noc(-c2ccc(Cl)cc2)n1 | 0.906 | 1 | 1 |
| O=C(CSc1nnc(-c2ccc(Cl)cc2Cl)o1)c1ccc2c(c1)OCCO2 | 0.719 | 1 | 1 |
| CCOc1nc(-c2ccc(C)cc2)ccc1-c1noc(-c2cccnc2)n1 | 0.842 | 1 | 1 |
| Cc1c(C)n(C(=O)CSc2nnc(-c3ccccc3)o2)c2ccccc12 | 0.982 | 1 | 1 |
| O=C(NCc1cccnc1)c1ccccc1-c1nc(-c2ccccc2Cl)no1 | 0.771 | 1 | 1 |
| c1ccc(-c2noc(C3COc4ccccc4O3)n2)cc1 (stereo not drawn) | 0.953 | 0.539 (active) | 1 |
| CCC(=O)Nc1ccccc1-c1nc(-c2ccncc2)no1 | 0.938 | 1 | 1 |
| CCCOc1ccc(-c2ccc(-c3nc(-c4ccccn4)no3)cc2)cc1 | 0.969 | 1 | 1 |
| CCOc1ccccc1-c1nc(-c2ccc(Br)cc2)no1 | 0.916 | 1 | 1 |
| Cc1cccc(-c2nnc(SCC(=O)Nc3ccccc3C(C)C)o2)c1 | 0.892 | 1 | 1 |
| CC(C)CCC(=O)Nc1ccccc1-c1nc(-c2ccccn2)no1 | 1.03 | 1 | 1 |
| Brc1ccc(-c2nnc(SCc3ccccc3)o2)cc1 | 1.04 | 1 | 1 |
| Cc1ccc(SCc2nc(-c3cccnc3)no2)cc1 | 1.1 | 0.75 |  |
| O=C(CSc1nnc(-c2ccncc2)o1)Nc1ccc(Cl)cc1Cl | 0.57 (active) | 1 | 1 |

| Structure (SMILES) | proportion of mobile M. hapla J2 (Meloidogyne hapla J2) | proportion of mobile C. elegans dauer larvae [1] | proportion of mobile D. dipsaci (Ditylenchus dipsaci) |
| --- | --- | --- | --- |
| Cc1cccc(-c2noc(-c3ccccc3Cl)n2)c1 | 0.894 | 1 | 1 |
| C=CCOc1ccc(-c2nc(-c3cccnc3)no2)cc1 | 0.965 | 0.5 (active) | 0.5 (active) |
| Cc1ccc(-c2nc(-c3ccncc3)no2)cc1Cl | 0.852 | 1 | 1 |
| COc1ccc(Cl)cc1-c1noc(-c2cccc(C)c2)n1 | 1.05 | 1 | 1 |
| COc1cccc(-c2noc(COc3ccc(Cl)cc3)n2)c1 | 0.993 | 1 | 1 |
| Cc1cc(OCc2nc(-c3ccccn3)no2)ccc1Br | 0.937 | 1 | 1 |
| Fc1ccccc1-c1nc(-c2ccccc2)no1 | 0.991 | 1 | 1 |
| N#Cc1ccccc1CSc1nnc(-c2ccccc2)o1 | 0.841 | 1 | 1 |
| COc1ccc(-c2nnc(SCc3ccc(Cl)cc3Cl)o2)cc1 | 1.04 | 1 | 1 |
| O=C(CSc1nnc(-c2ccccc2)o1)Nc1ccc(Br)cc1F | 0.992 | 1 | 1 |
| COc1cccc(-c2nnc(SCc3ccccc3C)o2)c1 | 1.01 | 1 | 1 |
| O=C(CSc1nnc(-c2ccco2)o1)Nc1cc(Cl)ccc1Cl | 1.01 | 1 | 1 |
| Cc1ccc(OCc2nc(-c3ccccc3Cl)no2)c(C)c1 | 1 | 1 | 1 |
| Cc1ccc(OCc2nc(-c3ccc(Cl)cc3)no2)cc1C | 1.05 | 1 | 1 |
| O=C(CSc1nnc(-c2ccccc2Cl)o1)Nc1ccccn1 | 0.946 | 1 | 1 |
| Fc1cccc(Cl)c1CSc1nnc(-c2ccccc2)o1 | 1 | 0.977 | 1 |
| COc1ccc(C(=O)CSc2nnc(-c3cccc4ccccc34)o2)cc1 | 0.929 | 1 | 1 |
| CCNC(=O)c1ccccc1-c1nc(-c2ccccc2)no1 | 0.908 | 1 | 1 |
| Fc1ccc(-c2nc(-c3cccc(C(F)(F)F)c3)no2)cc1 | 0.939 | 1 | 1 |
| Cc1ccc(-c2nc(-c3ccccc3Cl)no2)c(Cl)c1 | 0.942 | 1 | 1 |
| COc1ccc(-c2noc(COc3ccc(C)cc3Br)n2)cc1 | 1.01 | 1 | 1 |
| Clc1cc(Cl)c(OCc2nc(-c3ccncc3)no2)cc1Cl | 0.713 | 1 | 1 |
| CCOc1cc(-c2noc(-c3ccncc3)n2)ccc1OC | 0.745 | 1 | 1 |
| Clc1ccccc1-c1noc(-c2ccncc2)n1 | 0.953 | 1 | 1 |
| Cc1ccc(-c2nc(-c3ccc(F)cc3)no2)cc1 | 1.04 | 0 (active) | 0.708 (active) |

| Structure (SMILES) | proportion of mobile M. hapla J2 (Meloidogyne hapla J2) | proportion of mobile C. elegans dauer larvae [1] | proportion of mobile D. dipsaci (Ditylenchus dipsaci) |
| --- | --- | --- | --- |
| Cc1c(C(=O)CSc2nnc(-c3ccccc3)o2)c2ccccc2n1C | 0.957 | 1 | 1 |
| Cc1ccc(C)c(-c2nc(-c3cccnc3)no2)c1 | 1.06 | 0.727 | 1 |
| FC(F)(F)c1cccc(-c2noc(-c3cccs3)n2)c1 | 0.893 | 1 | 1 |
| N#Cc1cccc(CSc2nnc(-c3ccncc3)o2)c1 | 0.745 | 1 | 1 |
| COc1ccc(CC(=O)Nc2ccc(-c3noc(-c4ccccc4Br)n3)cc2)cc1 | 1.08 | 1 | 1 |
| O=C(CSc1nnc(-c2cccc(Br)c2)o1)c1ccc2c(c1)CCCC2 | 0.967 | 1 | 1 |
| COc1ccc(Cl)cc1NC(=O)CSc1nnc(-c2ccncc2)o1 | 0.98 | 1 | 1 |
| Cc1cc(OCc2nc(-c3ccncc3)no2)c(C)cc1Br | 0.866 | 1 | 1 |
| COc1cccc(-c2noc(COc3cccc(C)c3C)n2)c1 | 1.04 | 1 | 1 |
| O=C(CSc1nnc(-c2ccccc2Cl)o1)c1ccc2c(c1)CCCC2 | 0.914 | 1 | 1 |
| O=C(CSc1nnc(-c2ccc(Cl)cc2)o1)NC1CC2CCC1C2 (stereo not drawn) | 0.693 (active) | 1 | 1 |
| COc1ccc(Cl)cc1-c1nnc(SCC(=O)Nc2nccs2)o1 | 0.826 | 1 | 1 |
| COc1ccc(CC(=O)Nc2ccc(-c3noc(-c4ccc(F)cc4)n3)cc2)cc1 | 0.978 | 1 | 1 |
| CCc1ccc(OCc2nc(-c3ccccn3)no2)cc1 | 0.966 | 1 | 1 |
| Cn1c(SCc2nc(-c3ccc(Br)cc3)no2)nnc1-c1ccco1 | 0.835 | 1 | 1 |
| Brc1ccc(CSc2nnc(-c3ccncc3)o2)cc1 | 1.01 | 1 | 1 |
| CCOC(=O)c1c(NC(=O)CSc2nnc(-c3ccc(Cl)cc3)o2)sc(C(C)=O)c1C | 0.809 | 1 | 1 |
| COc1ccc(-c2nnc(SCC(=O)Nc3ccc(Br)cc3C)o2)cc1 | 0.929 | 1 | 0.667 (active) |
| CCOc1ccccc1-c1nc(-c2ccc(NC(=O)Cc3ccccc3OC)cc2)no1 | 1.04 | 1 | 1 |
| CN(C)C(=O)c1ccccc1-c1nc(-c2ccc(Cl)cc2)no1 | 0.963 | 1 | 1 |
| Cc1cc(C)nc(SCc2nc(-c3ccccc3)no2)n1 | 1.05 | 1 | 1 |
| Cc1cc(Cl)ccc1OCc1nc(-c2ccccc2)no1 | 1.02 | 1 | 1 |
| O=C(Nc1ccc(-c2noc(COc3ccccc3Cl)n2)cc1)c1ccccn1 | 1.02 | 1 | 1 |
